Screening data: PubChem, several laboratories
S1P3 antag: S1P3 (human) receptor antagonism | 170,000 compounds, 0.27% hits | Q99500 | inhibition, % at 4.98 µM | CHO S1P3 NFAT-BLA reporter, FRET fluorescence, antagonist mode;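 active = inhibition above the plate cutoff, the mean inhibition of test wells on that plate plus 3 SD, cut at about 28% in these data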;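 note: cells challenged with S1P at its EC80 of 0.8 µM; blue over green emission ratio from cleaved BLA substrate after 4 h stimulation; 0% = S1P-stimulated wells and 100% = unstimulated DMSO-only wells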
EP2 modulator: EP2 receptor (human) modulation | P43116 | EP2-expressing cells, cAMP HTRF FRET, PGE2 co-stimulation | induction, % at 25 µM | 260,000 compounds, 0.83% hits;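 active = compounds whose cAMP rise, as percent of the full-agonist control response, exceeds 60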;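 note: rat C6 glioma line stably carrying human EP2 under a CMV promoter; the protocol text gives 20 µM as final concentration; 100% = response of wells given 1 µM PGE2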
PGE2 EP2 inh: inhibitors of human EP2 prostaglandin E2 receptor. 260,000 compounds, 0.52% hits. C6 glioma cells expressing human EP2, cAMP TR-FRET; cells stimulated with saturating PGE2. inhibition, % at 25 µM;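 active = percent inhibition above 40 after rounding to a whole number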;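 note: rat C6 glioma host cells with rolipram phosphodiesterase inhibitor present; the protocol text gives 20 µM as final concentration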
Cl transport mod: modulates chloride dependent transport by human KCC2 | Q9H2X9 | KCC2 cells, thallium flux FluoZin-2 fluorescence | B-score of Tl+ flux slope (higher = more flux/activation; lower = inhibition) at 10 µM | 190,000 compounds, 2.2% hits;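 active = thallium flux slope and its plate-corrected score both differing from the plate sample mean at a set confidence after two filtering rounds, in either direction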;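 note: slope of fluorescence scaled to starting intensity during 10 to 20 s after thallium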
Target sequence (Q9H2X9 whole entry, looked up): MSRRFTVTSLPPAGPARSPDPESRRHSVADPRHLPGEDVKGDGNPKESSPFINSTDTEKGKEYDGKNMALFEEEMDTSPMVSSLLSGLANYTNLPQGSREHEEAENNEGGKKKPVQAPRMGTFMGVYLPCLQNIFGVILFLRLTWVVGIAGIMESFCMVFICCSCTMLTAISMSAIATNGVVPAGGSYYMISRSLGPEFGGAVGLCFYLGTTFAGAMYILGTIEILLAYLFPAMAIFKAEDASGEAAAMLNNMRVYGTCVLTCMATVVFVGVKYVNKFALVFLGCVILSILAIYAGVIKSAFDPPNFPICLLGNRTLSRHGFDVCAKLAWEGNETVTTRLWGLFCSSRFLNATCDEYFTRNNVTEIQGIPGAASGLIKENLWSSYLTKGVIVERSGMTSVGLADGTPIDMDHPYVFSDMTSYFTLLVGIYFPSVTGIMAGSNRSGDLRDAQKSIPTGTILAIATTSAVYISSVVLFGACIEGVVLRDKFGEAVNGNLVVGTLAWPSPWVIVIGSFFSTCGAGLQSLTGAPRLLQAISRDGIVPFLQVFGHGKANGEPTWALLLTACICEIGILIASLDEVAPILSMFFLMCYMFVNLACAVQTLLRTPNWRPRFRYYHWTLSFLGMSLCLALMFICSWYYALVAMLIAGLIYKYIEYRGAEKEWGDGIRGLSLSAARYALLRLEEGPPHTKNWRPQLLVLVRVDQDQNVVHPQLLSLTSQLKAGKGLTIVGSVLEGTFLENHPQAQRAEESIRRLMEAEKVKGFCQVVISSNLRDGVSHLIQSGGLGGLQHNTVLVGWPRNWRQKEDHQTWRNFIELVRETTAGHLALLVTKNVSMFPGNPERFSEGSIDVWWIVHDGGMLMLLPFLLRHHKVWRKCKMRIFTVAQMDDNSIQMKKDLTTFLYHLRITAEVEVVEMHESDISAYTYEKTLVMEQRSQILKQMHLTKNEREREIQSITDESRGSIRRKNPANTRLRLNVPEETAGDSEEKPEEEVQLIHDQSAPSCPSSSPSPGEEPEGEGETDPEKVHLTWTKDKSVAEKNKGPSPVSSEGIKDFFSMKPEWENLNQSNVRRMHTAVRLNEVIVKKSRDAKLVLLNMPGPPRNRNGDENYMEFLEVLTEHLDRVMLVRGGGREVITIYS
KCC2 secondary: KCC2 (human) modulation, secondary assay. HEK293-KCC2, thallium flux, FluoZin2 fluorescence; active compounds read high. 3,700 compounds, 15% hits. normalised thallium flux (F/F0 slope) at 10 µM. shares compounds with Cl transport mod. AID 1713;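 active = thallium flux slope above the same plate's solvent-only control mean plus 3 SD; inconclusive = the two replicate wells disagree; inactive = no significant difference from solvent-only control wells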
KCC2 bumet counter: bumetanide-insensitive thallium flux in KCC2 cells with ouabain, counter-screen. shares compounds with Cl transport mod. HEK293-KCC2 + bumetanide/ouabain, thallium flux FluoZin2; active compounds read high. normalized thallium flux at 10 µM. 3,700 compounds, 49% hits. AID 1714;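 active = thallium entry rate above the same plate's blocked-transporter control wells by more than 3 SD; inconclusive = the two repeat wells disagree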;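 note: raw slope of fluorescence over initial fluorescence between 10 and 20 s after thallium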
KCC2 secondary2: KCC2 (human) modulation, second secondary assay; shares compounds with Cl transport mod; HEK293-KCC2, thallium flux FluoZin2 fluorescence; actives lie on both sides; F/F0 rise rate, 10–20 s post-thallium; normalized thallium flux at 10 µM; 3,700 compounds, 23% hits;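 active = thallium flux slope more than 3 SD above or below the plate's solvent-only control mean, mostly below; inconclusive = the two repeat wells disagreed; inactive = no significant shift from solvent-only controls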;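 note: raw slope with 0.1% DMSO as baseline and bumetanide as block control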
HEK293 Tl flux: acts in parental HEK cells, KCC2 counter-screen. thallium flux rate (normalised fluorescence) at 10 µM. HEK293 parental cells, thallium flux FluoZin2, ouabain; baseline-ratio fluorescence slope, 10–20 s after thallium. 3,700 compounds, 46% hits. shares compounds with Cl transport mod;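 active = thallium flux rate significantly above the same plate's solvent-only control wells, beyond their mean plus 3 SD; inconclusive = the two replicate wells gave conflicting results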
KCC2 ouabain: KCC2 (human) modulation, ouabain retest; shares compounds with Cl transport mod; HEK293-KCC2, thallium flux FluoZin2 fluorescence; bidirectional: low = inhibitor, high = activator; raw Tl+ flux slope (below DMSO = inhibition, above = activation) at 10 µM; 3,700 compounds, 48% hits;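 active = thallium flux slope beyond 3 SD from same-plate DMSO control mean in most replicates, usually higher, sometimes lower; inconclusive = repeat tests gave conflicting results; inactive = no significant difference from controls in most replicates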;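 note: slope of initial-normalized fluorescence between seconds 10 and 20 after thallium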
HEK counter2: parental HEK flux effect, counter-screen 2; shares compounds with Cl transport mod; HEK293 parental, thallium flux FluoZin-2 fluorescence slope; thallium flux slope at 10 µM; 3,700 compounds, 33% hits; AID 1718;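 active = thallium flux slope above the same plate's solvent-control mean plus 3 SD in both duplicate wells; inconclusive = duplicate wells that disagreed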;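 note: run without ouabain in cells lacking the KCC2 cotransporter; slope of fluorescence scaled to its starting value between 10 and 20 s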
* = called active by the depositor; u = inconclusive; x = not tested or not shown. The list is not random: actives were taken first. Their share in the collection is about 3.1%.

SMILES | S1P3 antag | EP2 modulator | PGE2 EP2 inh | Cl transport mod | KCC2 secondary | KCC2 bumet counter | KCC2 secondary2 | HEK293 Tl flux | KCC2 ouabain | HEK counter2
CCCc1[nH]c(=O)c(C#N)c2c1CCCC2 | x | 26 | 3 | 0.22 | x | x | x | x | x | x
CCCC(c1nnnn1C(C)(C)C)N(Cc1cccs1)Cc1cc2cc(C)c(C)cc2[nH]c1=O (configuration not stated) | x | 56 | 13 | x | x | x | x | x | x | x
Cc1ccc(C(=O)O)cc1NC(=O)CSc1ncnc2sc3c(c12)CCC3 | -7 | 2 | 11 | 10* | 0.0069 | 0.016* | 0.036 | 0.017* | 0.025* | 0.018*
CC(C)CNC(=O)c1ccccc1NC(=O)c1ccccc1N(C)S(C)(=O)=O | x | 24 | 5 | -3.8* | 0.0065 | 0.0047 | u | u | 0.019 | 0.01
O=C(NC(=S)NCCO)c1sc2ccccc2c1Cl | -16 | -32 | 9 | 3.7* | 0.0088 | 0.011* | 0.032 | 0.015* | 0.019 | 0.012
CCNC(=S)N(Cc1ccc(OC)cc1)Cc1cc2cc(CC)ccc2[nH]c1=O | x | -3 | 4 | x | x | x | x | x | x | x
Cc1cc(/C=C2\SC(=S)NC2=O)c(C)n1-c1cccc(O)c1 | -13 | -40 | 6 | -0.73 | x | x | x | x | x | x
CCOc1ccc(Nc2ccc(-c3ccccc3OC)nn2)cc1 | x | -61 | 10 | x | x | x | x | x | x | x
CC(=O)N(CCCN(C)C)c1nc(-c2ccc(F)cc2)cs1 | x | -45 | 12 | x | x | x | x | x | x | x
S=C(Nc1ccccc1)Nc1nc2ccccc2n1CCOc1ccc(Br)cc1 | 10 | 21 | 11 | 3.4* | 0.0099 | 0.032* | 0.031 | 0.01* | 0.023 | u
COc1ccc(NC(=O)CN2CCC(n3nnc4cc(C(F)(F)F)ccc43)CC2)cc1 | x | -18 | 9 | x | x | x | x | x | x | x
CC1(C)CC2(CCCN(CCCN3CCCC4(CCOC(C)(C)C4)C3)C2)CCO1 (configuration not stated) | x | -29 | 11 | x | x | x | x | x | x | x
COc1cc(CN2C(=O)[C@H]3CCCN3C(=O)c3ccccc32)cc(OC)c1OC | x | 0 | 8 | x | x | x | x | x | x | x
COc1ccc(C2=CC(=O)N(Nc3ccccc3)C2=O)cc1 | 4 | -82 | 18 | 0.43 | x | x | x | x | x | x
COc1cc2cc(CN(Cc3ccccc3)C(C)=O)c(=O)[nH]c2cc1OC | x | -29 | 7 | x | x | x | x | x | x | x
O=C(NC(=S)NCc1ccccc1)c1ccccc1 | -18 | -14 | 8 | 22* | 0.0063 | 0.036* | 0.043* | 0.029* | 0.038* | 0.03*
Cc1ccc(C)c(C2=NNC(=NCc3ccccc3)SC2)c1 | -10 | 25 | 2 | 8.9* | 0.01 | 0.038* | 0.036 | u | 0.033* | u
CCCCN(C)CCCNC(=O)C1CC(=O)N(Cc2ccc(OC)cc2)C1 (configuration not stated) | x | 11 | 14 | x | 0.009 | 0.0051 | 0.031 | 0.0075 | 0.019 | 0.011
N#Cc1c(NC(=O)CSc2ncnc3scc(-c4ccccc4)c23)sc2c1CCCC2 | x | -7 | 6 | x | x | x | x | x | x | x
CCc1ccc(C(=O)COC(=O)c2cc([N+](=O)[O-])ccc2NCCO)cc1 | -2 | 1 | 4 | -4.3* | 0.0062 | 0.0053 | 0.023* | 0.0081 | 0.015* | 0.011
CCC(=O)N1CCN(c2ccccc2NC(=O)COc2ccccc2Cl)CC1 | 8 | 8 | 10 | x | 0.0079 | u | 0.037 | u | 0.019 | 0.01
O=C(NC(=S)Nc1ccc(Br)cn1)c1cccs1 | -10 | -16 | 6 | 7.7* | 0.0077 | 0.024* | 0.036 | 0.017* | 0.033* | 0.018*
CC1CCN(c2nnc(N3CCC(C)CC3)c3ccccc23)CC1 | -11 | 8 | 3 | 0.0021 | x | x | x | x | x | x
CCCC(=O)NC(=S)Nc1cccc(-c2nc3ncccc3o2)c1 | -16 | 19 | 5 | -0.075 | x | x | x | x | x | x
O=c1c2ccccc2[nH]c(=S)n1Cc1ccc2c(c1)OCO2 | -14 | -12 | 4 | 10* | u | 0.012* | 0.031 | 0.0098* | 0.019 | 0.013*
SMILES | S1P3 antag | EP2 modulator | PGE2 EP2 inh | Cl transport mod | KCC2 secondary | KCC2 bumet counter | KCC2 secondary2 | HEK293 Tl flux | KCC2 ouabain | HEK counter2
O=[N+]([O-])c1ccc(-c2cn(-c3ccccc3F)c(=S)[nH]2)cc1 | -27 | -74 | 5 | 5.8* | 0.0093 | 0.012* | 0.031 | 0.0089* | u | 0.011*
N#Cc1c2n(c3c(=O)[nH]cnc13)CCCC2 | -78 | 5 | 3 | -0.87 | x | x | x | x | x | x
COc1nc(OCCNC(C)=O)nc(N(C)C)n1 | x | 23 | 1 | -0.031 | 0.0087 | 0.0061 | 0.03 | 0.0064 | 0.021 | 0.0093
S=c1nc(C2CC2)n(-c2ccccc2)[nH]1 | -2 | -26 | 5 | 4* | 0.014* | 0.012* | 0.031 | 0.01* | u | u
COCCNC(=O)Cn1nc(C)n2c(cc3sccc32)c1=O | x | -42 | x | x | x | x | x | x | x | x
CC(C)N(Cc1nc(-c2ccccc2)no1)S(=O)(=O)c1ccccc1 | -8 | 15 | 10 | -0.12 | x | x | x | x | x | x
O=C(O)c1ccc(Oc2nc3ccccc3s2)cc1 | x | -13 | 4 | x | x | x | x | x | x | x
Oc1ccc(-c2nc(-c3ccc(O)c(O)c3)cs2)cc1 | -38 | -37 | 5 | -3.5* | 0.0095 | 0.0075 | u | 0.0062 | 0.014* | 0.01
CC(C)CNC(=S)NC(=O)c1csc([N+](=O)[O-])c1 | -7 | -36 | 12 | 31* | u | 0.069* | 0.037 | 0.021* | 0.036* | 0.015*
O=C(CSc1nnc(-c2ccc(O)cc2)n1Cc1ccco1)N1CCc2ccccc2C1 | -3 | -4 | 17 | -3.7* | 0.0071 | 0.004 | 0.023* | 0.0069 | 0.013* | 0.0099
COc1ccc(-c2csc(NC(=O)Cc3cccc4ccccc34)c2C(=O)O)cc1 | -7 | -61 | 7 | -4.1* | 0.0078 | 0.0051 | 0.028 | 0.0084 | 0.017 | 0.011
Cc1ccc(-n2cccc2/C=C2/C(=N)N3C(=NC2=O)SN=C3S(C)(=O)=O)cc1Cl | 4 | 20 | 10 | -2.2 | x | x | x | x | x | x
COc1cc2c(cc1OC)CN(C(=S)NC(=O)c1ccccc1)CC2 | 1 | -15 | 8 | 23* | 0.026* | 0.05* | u | 0.031* | 0.033* | 0.032*
O=C(N/N=C/C=C/c1ccc([N+](=O)[O-])cc1)C1COc2ccccc2O1 (configuration not stated) | 10 | -6 | 10 | -1.7 | x | x | x | x | x | x
